# Screening data (PubChem)
# PRMT1 FP inh = PRMT1 methyltransferase inhibitors, primary screen, biochemical, fluorescence polarization; AID 652257, 2013; 370,000 tested, 1.3% active; recombinant PRMT1, activity-based probe fluorescence polarization; inhibition, % at 2.79 µM;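 active = inhibition above about 21% made by adding two undisclosed values, limit read from the data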
# M18AAP inhibitor = PfM18AAP inhibitors, malaria aminopeptidase, primary screen, biochemical, QFRET, recombinant enzyme | 290,000 tested, 1.2% active | inhibition, % at 7.35 µM | AID 1822, 2009 | H-Glu-NHMec fluorogenic cleavage;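 active = inhibition above the campaign mean inhibition over all tested compounds plus 3 SD, cut at about 28% in these data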;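 note: 0% = plate median of test compound wells and 100% = 2 mM ZnCl2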
# MBD2 DNA inh = inhibitors of MBD2 binding to methylated DNA, primary screen, biochemical, TR-FRET, DNA-binding domain, human; 370,000 tested, 0.31% active; Methyl-CpG-binding domain protein 2 (Homo sapiens), Q9UBB5; inhibition, % at 4.4 µM; MBD2 binding to methylated oligonucleotide; AID 686964, 2013; in the data active = inhibition above about 13%
# Target sequence (Q9UBB5 whole entry, looked up, the tested form may be a part): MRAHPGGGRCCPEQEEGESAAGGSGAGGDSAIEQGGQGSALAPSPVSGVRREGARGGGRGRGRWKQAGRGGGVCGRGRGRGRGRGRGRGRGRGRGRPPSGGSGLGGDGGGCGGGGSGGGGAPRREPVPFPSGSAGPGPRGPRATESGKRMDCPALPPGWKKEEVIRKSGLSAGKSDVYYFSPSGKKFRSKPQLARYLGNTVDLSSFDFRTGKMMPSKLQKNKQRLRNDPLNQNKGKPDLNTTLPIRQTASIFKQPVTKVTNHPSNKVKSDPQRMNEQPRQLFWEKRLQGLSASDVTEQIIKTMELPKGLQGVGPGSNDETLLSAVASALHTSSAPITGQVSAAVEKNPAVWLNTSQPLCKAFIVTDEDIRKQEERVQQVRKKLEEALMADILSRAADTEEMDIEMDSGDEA
# UHRF1 MBD2 ctr = UHRF1 methylated DNA binding inhibitors, primary screen, counter-screen for MBD2 inhibitor project, biochemical, TR-FRET, human UHRF1, single concentration; E3 ubiquitin-protein ligase UHRF1 (Homo sapiens), Q96T88; UHRF1 binding to methylated oligo; inhibition, % at 4.4 µM; AID 687016, 2013; 370,000 tested, 0.75% active; in the data active = inhibition above about 21%;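 note: UHRF1 SRA domain binding a hemimethylated CpG hairpin DNA probe; 0% = median of test compound wells and 100% = reference inhibitor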
# PfG6PD inh = PfG6PD enzyme inhibitors, primary screen, biochemical, fluorescence intensity, uHTS. glucose-6-phosphate dehydrogenase-6-phosphogluconolactonase (Plasmodium falciparum 3D7). PfGluPho enzyme, NADPH resazurin-diaphorase fluorescence. inhibition, % at 20 µM. 350,000 tested, 0.78% active. AID 504690, 2011;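 active = inhibition reaching at least a set limit at 20 µM in the primary screen, cut at about 59% in these data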;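 note: 0% = DMSO wells with substrate and 100% = DMSO wells lacking glucose-6-phosphate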
# PfGluPho conf = PfG6PD inhibitors, hit retest, confirmation, biochemical, fluorescence intensity, single concentration; shares compounds with PfG6PD inh; recombinant PfGluPho, NADPH-diaphorase-resazurin fluorescence; inhibition, % at 20 µM; 2,400 tested, 34% active; AID 504753, 2011;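 active = inhibition of at least 50% at 20 µM in any single replicate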;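 note: 0% = DMSO with substrate and 100% = DMSO lacking glucose-6-phosphate substrate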
# * hit, by the source's call; / = no result given. Shown are actives, neighbours in structure and some others; about 3.3% of the full set was active somewhere.
SMILES,PRMT1 FP inh,M18AAP inhibitor,MBD2 DNA inh,UHRF1 MBD2 ctr,PfG6PD inh,PfGluPho conf
CCc1ccc(NC(=O)c2c(Cl)nc(C)c(Cl)c2C)cc1,0,4,-6,0,84*,47
CCc1c(-c2ccc(Cl)cc2)ncn1CCc1ccccc1OC,3,/,-7,-2,/,/
COC(=O)[C@]12C[C@H](CC(=O)NCCc3ccccc3OC)C(=O)N(Cc3ccc(Cl)cc3Cl)C1=C[C@H](C1CCCC1)O[C@@H]2C,-1,/,-2,1,/,/
Cc1[nH]c2ccccc2c1/C=N/NC(=O)c1cccc(F)c1,2,2,-1,-1,5,/
CCOC(=O)C(C)Sc1nc(-c2cccs2)ccc1C#N (stereo not drawn),11,-1,-3,3,78*,2
Cc1cc(Nc2ccc(C)c(Cl)c2)nc(N2CCOCC2)n1,-2,0,6,1,66*,8
Cc1cccc(-n2ncc3c(NC4CCCCC4)ncnc32)c1,-2,1,-1,0,66*,7
CSc1nc(-c2ccco2)cc(C(F)(F)F)c1C#N,-1,-15,-3,2,12,/
CCOc1ccccc1-n1c(C)cc(C=O)c1C,-3,4,-3,-3,40,/
Clc1cccc(Nc2ncnc3c2cnn3-c2ccccc2)c1,-2,/,4,-4,83*,-9
CC(C)[C@H](NC(=O)c1ccc(Cl)c(Cl)c1)C(=O)N1CCC[C@H]1C(=O)NCc1ccccc1,0,/,1,2,/,/
Cc1ccccc1NC(=O)CSc1nnc(-c2cc(-c3ccccc3)n[nH]2)n1N,-2,/,-3,0,/,/
COc1ccc(N2CC(O)=C(c3nc4ccccc4s3)C2=N)c(OC)c1,-3,4,-3,-1,64*,43
Cc1ccc(NC(=O)N2CC(C)OC(C)C2)cc1[N+](=O)[O-] (stereo not drawn),0,/,2,-1,/,/
Cc1cc(NC(=O)c2ccc(NC(=O)C3CCCO3)cc2)ccc1Br (stereo not drawn),2,5,-3,-4,14,/
CCCCn1c(SCC(=O)NC2CC(C)(C)NC(C)(C)C2)nc2cc(S(N)(=O)=O)ccc21,-2,-2,3,3,-13,/
Cc1c(C(=O)c2ccc(F)cc2F)c2ccccn2c1CCC#N,7,30*,0,7,94*,17
Cc1cc(C)n(Cc2ccc(Cl)cc2Cl)c(=O)c1S(=O)(=O)c1ccccc1,-2,-3,-2,-3,71*,21
CC(NCc1ccco1)C(=O)N1CCCN(C)CC1 (stereo not drawn),-1,/,1,-1,/,/
COc1ccc([N+](=O)[O-])cc1/C=N/NC(=O)CNC(=O)c1cccc(F)c1,1,5,-5,-3,70*,22
Cc1ccccc1-c1ccc(C(=O)Nc2cccc(F)c2)o1,4,-1,0,-2,69*,-3
CC1=C(CO)C(=O)OC([C@@H](C)C2CC[C@H]3C4C[C@H]5O[C@]56[C@@H](O)C=CC(=O)[C@]6(C)C4CC[C@]23C)C1 (stereo partly drawn),9,/,2,1,32,/
